Values without a mark were called inactive. Where a call stands in place of a potency, no number is given. The source made the active and inactive calls. Calls come from the whole dose curve; as a rule, active = well fitted inhibition curve with a large enough effect; inconclusive = small, poorly fitted or top-dose-only effect; inactive = flat fitted curve, though single readings scatter. Where a SMILES comes first, the peptide text is derived from it. [ ]: non-standard residue; d: D form.

This assay has as its system Nanoluciferase (engineered Oplophorus gracilirostris luciferase). Briefly: Primary Nanoluciferase (NLuc) qHTS assay for identification of artifact compounds. (AID 1845222). As to conditions: NLuc-conditioned medium, Nano-Glo luminescence, 5 min; series mostly up to 54.1 µM. Summed up: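 Diluted conditioned medium from NLuc-expressing S16 cells treated with compounds for 15 min at room temperature, then Nano-Glo substrate added; luminescence read after 5 min. Percent inhibition versus no-enzyme and DMSO controls fitted to 4-parameter Hill equation.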
For `C/C1=C\C[C@H](O[C@@H]2O[C@H](CO)[C@@H](O)[C@H](O)[C@H]2O)/C(C)=C/[C@H]2OC(=O)[C@H](C)[C@@H]2CC1`, the Potency result was “inactive”. Take `c1ccc(C(OC2CCN(CCCc3nn[nH]n3)CC2)c2ccccc2)cc1`: the Potency result was “inactive”. In the case of `C[C@@H]1CC[C@]2(C(=O)O)CC[C@]3(C)C(=CCC4[C@]5(C)C(CC[C@]43C)C(C)(C)[C@@H](O)[C@H](O)[C@@H]5O)C2[C@]1(C)O` (stereo not given in full), the Potency entry is “inactive”. As to `C/C=C/C1=CC2=CC(=O)C(C)(O)C(OC(=O)c3c(C)cc(O)cc3O)C2CO1` (stereo not given), the Potency result was “inactive”.

Take `CCC(C)/C=C(C)/C=C/C1=CC2=C(Cl)C(=O)C(C)(OC(C)=O)C(=O)C2=CN1CCCC(=O)O` (stereo not given): the Potency result is “inactive”. On to `C[C@]12C=CC(=O)C=C1CC[C@@H]1[C@@H]2[C@@H](O)C[C@@]2(C)[C@H]1CC[C@]2(O)C(=O)COC(=O)CCC(=O)O`, for which the Potency result was “inactive”. As for `CCC(C)/C=C(C)/C=C/C1=CC2=C(Cl)C(=O)C(C)(OC(C)=O)C(=O)C2=CN1C1CCCCN(C(CCC(N)=O)C(=O)O)C1=O` (stereo not given), the Potency entry is “inactive”. `CC(=O)O[C@@H]1C[C@]2(C)[C@@]3(CCC4[C@@]5(C)CC[C@H](O[C@@H]6O[C@H](C(=O)O)[C@@H](O)[C@H](O[C@@H]7O[C@H](CO)[C@H](O)[C@H](O)[C@H]7O[C@@H]7O[C@@H](C)[C@H](O)[C@@H](O)[C@H]7O[C@@H]7OC[C@](O)(CO)[C@H]7O)[C@H]6O[C@@H]6O[C@H](CO)[C@H](O)[C@H](O)[C@H]6O)C(C)(C)C5CC[C@]42C)O[C@@H](O)[C@]12C3CC(C)(C)[C@@H](OC(=O)/C=C/c1ccc(O)c(O)c1)[C@@H]2OC(=O)/C=C/c1ccccc1` (stereo not given in full): the activity, negative = inhibition was 1.63% [at 11.6 µM].

For the compound `C=C1CCC2(OC1)OC1CC3C4CC=C5CC(O)CC(O[C@@H]6OC[C@@H](O)[C@H](O)[C@H]6O)C5(C)C4CCC3(C)C1(O)C2C` (stereo not given in full), the Potency entry is “inactive”. On the same count and under the same terms, in the case of `CC1CCCC2OC2C(=O)c2c(O)cc(O)cc2CC(=O)O1` (stereo not given) it was “inactive”; in that of `CC(=O)OC1C(O)C(C)=C(CCC(C)CC(=O)O)C2(C)CCCC(C)(C)C12` (stereo not given), “inactive”; in that of `C[C@]12CCC(=O)C=C1[C@@H](O)C[C@@H]1[C@@H]2[C@@H](O)C[C@@]2(C)[C@H]1CC[C@]2(O)C(=O)CO`, “inactive”.

For `CO[C@@H](Cc1ccc(OCCc2nc(-c3ccccc3)oc2C)c2ccsc12)C(=O)O`, the Potency result was “inactive”. As for `CC(=O)N[C@H]1[C@H](O[C@H]2CC[C@@]3(C)C(CC[C@]4(C)C3CC=C3C5CC(C)(C)CC[C@]5(C(=O)O)[C@H](O[C@@H]5O[C@H](CO)[C@@H](O)[C@H](O)[C@H]5O)C[C@]34C)C2(C)C)O[C@H](CO[C@@H]2OC[C@H](O)[C@H](O)[C@H]2O[C@@H]2OC[C@@H](O)[C@H](O)[C@H]2O)[C@@H](O)[C@@H]1O` (stereo not given in full), the activity, negative = inhibition was -3.44% [at 11.6 µM].

As for `CC(=O)O[C@H]1C[C@@H]2[C@]3(CC[C@]4(C)[C@@H](C5(C)CCC(C(C)(C)O)O5)[C@@H](O)C[C@@]24C)C[C@@]32CC[C@H](O[C@@H]3OC[C@@H](O)[C@H](O)[C@H]3O)C(C)(C)[C@H]12` (stereo not given in full), the Potency entry is “inactive”. Turning to `C=C[C@](C)(CC/C=C(\C)C(=O)O)O[C@@H]1OC[C@H](O)[C@H](O)[C@H]1O`, the Potency entry was “inactive”.

For the compound `O=C(O)C[C@H]1CCC(=O)[C@@H]1C/C=C\CCOC1OC(CO)C(O)C(O)C1O` (stereo not given in full), the Potency result was “inactive”. Take `CC(C(=O)O)C1CCC2(C)C3C(=O)C=C4C(CCC(=O)C4(C)C)C3(C)CCC12C` (stereo not given): the Potency result was “inactive”.

For the compound `COc1ccc(C(=O)O[C@H]2CC(C)=CC[C@@]3(C)[C@@H](OC(C)=O)C[C@@](O)(C(C)C)[C@H]23)cc1`, the Potency entry is “inactive”. Same read-out and setting: the same measure for `c1nc(NC2CCCCCC2)c2cc(CNC[C@H]3CCCO3)sc2n1`: “inactive”. As to `CCC[C@@H]1C[C@@H](C(=O)N[C@H](C(C)Cl)[C@H]2O[C@H](SC)[C@H](O)[C@@H](O)[C@H]2O)N(C)C1` (stereo not given in full), the Potency result is “inactive”. For the compound `CC1CCC2C(C)(C)C(O)CCC2(C)C12Cc1c(O)cc3c(c1O2)CN(C(CCC(N)=O)C(=O)O)C3=O` (stereo not given), the Potency result is “inactive”. Regarding `O=C(c1ccc(F)cc1)C1CCN(CCn2c(=O)nc3n(c2=O)CCCC3)CC1`, the Potency entry was “inactive”. On to `C=CC(C)(O)CC/C=C(/C)C(=O)OC1C(OC2OCC(OC3OC(CO)C(O)C(O)C3O)C(OC3OCC(O)C(OC4OC(C)C(O)C(O)C4O)C3O)C2O)COC(OC(=O)C23CCC(C)(C)CC2C2=CCC4C5(C)CCC(OC6OC(CO)C(OC7OC(CO)C(O)C(OC8OCC(O)C(O)C8O)C7O)C(O)C6O)C(C)(C)C5CCC4(C)C2(C)CC3O)C1O` (stereo not given), for which the activity, negative = inhibition was 2.49% [at 6.45 µM]. Still for that read-out and setting: the same measure for `C[C@@H]1O[C@@H](O[C@H]2[C@H](O[C@H]3CC[C@@]4(C)C(CC[C@]5(C)C4CC=C4C6CC(C)(C)CC[C@]6(C(=O)O[C@@H]6O[C@H](CO[C@@H]7O[C@H](CO)[C@@H](O[C@@H]8O[C@@H](C)[C@H](O)[C@@H](O)[C@H]8O)[C@H](O)[C@H]7O)[C@@H](O)[C@H](O)[C@H]6O)CC[C@]45C)[C@]3(C)CO)OC[C@H](O)[C@@H]2O)[C@H](O)[C@H](O)[C@H]1O` (stereo not given in full): 0.304% [at 11.6 µM]. For `COc1c(C)c(OCC=C(C)C)cc2c1C(=O)NC2=O`, the Potency result was “inactive”.

As to `CC(=O)N[C@H](Cc1ccc(O)cc1)C(=O)N[C@H](CCCN=C(N)N)C(=O)N[C@H](Cc1ccccc1)C(N)=O` (Ac-[dY]-[dR]-[dF]-NH2), the Potency entry was “inactive”. On to `CCS(=O)(=O)N1CCC([C@@H](C)n2c(C)c(C(=O)NCc3c(OC)cc(C)[nH]c3=O)c3ccccc32)CC1`, for which the Potency result is “inactive”.

`C/C=C/C=C/C=C/C(=O)O[C@@H]1[C@@H](OC)C2=C(C(=O)N(C(C)C(=O)O)C2)[C@@]2(C)CCCC(C)(C)[C@H]12` (stereo not given in full): the Potency entry was “inactive”.

Turning to `O=C(O)c1cc(O[C@@H]2O[C@H](CO[C@@H]3OC[C@@H](O)[C@H](O)[C@H]3O)[C@@H](O)[C@H](O)[C@H]2O)c2ccccc2c1O`, the Potency entry is “inactive”.

Take `C[C@@H]1O[C@@H](O[C@H]2[C@H](OC(=O)[C@]34CCC(C)(C)C[C@H]3C3=CCC5[C@@]6(C)C[C@H](O)[C@H](O[C@@H]7O[C@H](CO)[C@@H](O[C@@H]8O[C@H](CO)[C@@H](O)[C@H](O)[C@H]8O)[C@H](O)[C@H]7O)[C@@](C)(CO)C6[C@H](O)C[C@@]5(C)[C@]3(C)C[C@H]4O)OC[C@H](O)[C@@H]2O)[C@H](O)[C@H](O)[C@H]1O[C@@H]1OC[C@@H](O)[C@H](O[C@@H]2OC[C@](O)(CO)[C@H]2O)[C@H]1O` (stereo not given in full): the activity, negative = inhibition is 2.77% [at 11.6 µM]. Consider `CC(=C/C(=O)O)/C=C/[C@]1(O)[C@@]2(C)CO[C@]1(C)C[C@H](O[C@@H]1O[C@H](CO)[C@@H](O)[C@H](O)[C@H]1O)C2`, for which the Potency result was “inactive”. With `c1ccc(Cc2ncc3c(n2)CCNCC3)cc1`, the Potency entry was “inactive”. Same read-out and setting: the same measure for `C/C=C/C=C/C=C/C(=O)O[C@@H]1C=C(CO)C(O)(C(=O)O)[C@@]2(C)CCCC(C)(C)[C@H]12` (stereo not given in full): “inactive”. The same measure, in the same setting: in the case of `COc1cc([C@H]2OC[C@]3(OC(C)=O)[C@@H](c4ccc(O[C@@H]5O[C@H](CO)[C@@H](O)[C@H](O)[C@H]5O)c(OC)c4)OC[C@H]23)ccc1O` it was “inactive”; in that of `Cc1nnc(C(C)C)n1C1CC2CCC(C1)N2CC[C@H](NC(=O)C1CCC(F)(F)CC1)c1ccccc1` (stereo not given in full), “inactive”.

`CC1(C)CCC2(C(=O)OC3OC(COC4OC(CO)C(O)C(O)C4O)C(O)C(O)C3O)CCC3(C)C(=CCC4C5(C)CCC(O)C(C)(C(=O)O)C5CCC43C)C2C1O` (stereo not given): the activity, negative = inhibition is 2.66% [at 11.6 µM].

Regarding `C[C@@H]1O[C@@H](O[C@H]2[C@H](O)[C@@H](C(=O)O)O[C@@H](O[C@H]3CC[C@@]4(C)C(CC[C@]5(C)C4CC=C4C6CC(C)(C)CC[C@]6(C(=O)O)CC[C@]45C)C3(C)C)[C@@H]2O[C@@H]2O[C@H](CO)[C@@H](O)[C@H](O)[C@H]2O)[C@H](O)[C@H](O)[C@H]1O` (stereo not given in full), the activity, negative = inhibition is -0.245% [at 11.6 µM]. Regarding `O=C(NCC(=O)N1CC[C@H](NC2CCC(O)(c3ccc(-c4ncccn4)cn3)CC2)C1)c1cccc(C(F)(F)F)c1` (stereo not given in full), the Potency entry is “inactive”. For `CCOC(=O)[C@H](CCc1ccccc1)N[C@@H](C)C(=O)N1C2CCCCC2C[C@H]1C(=O)O` (stereo not given in full), the Potency entry is “inactive”.

The values are drawn from PubChem BioAssay (NCATS).
